From PubChem BioAssay (NCI)
This is part of a sample that, as a whole, favours compounds with a hit. Of some 83,000 tested, about 20% had one in any assay.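 A percent growth of 40 corresponds to 60% growth inhibition; 0 means no net growth; -100 means all cells died. Active threshold: below 10.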 The source made the active and inactive calls.

How the values were obtained:
Assay in all cases: NCI-60 one-dose screen, 48 h (100 = growth as untreated, 0 = no growth, -100 = all killed)
NCI-H23 lung = system: NCI-H23 lung
NCI-H226 lung = system: NCI-H226 lung
NCI-H322M lung = conditions: 10 µM unless noted
HOP-62 NSCLC = system: HOP-62 NSCLC
NCI-H460 lung = system: NCI-H460 lung
HOP-92 NSCLC = system: HOP-92 NSCLC
NCI-H522 lung = system: NCI-H522 lung
A549/ATCC NSCLC = system: A549/ATCC NSCLC
786-0 renal = system: 786-0 renal
COLO 205 colon = system: COLO 205 colon

Measured: growth

Cn1cc(-c2csc(-c3c[nH]c4ccc(F)cc34)n2)c2cnccc21
active: HOP-62 NSCLC; 10 µM unless noted -55.1% | NCI-H460 lung; 10 µM unless noted -54.3% | HOP-92 NSCLC; 10 µM unless noted -47% | NCI-H522 lung; 10 µM unless noted -78.5% | A549/ATCC NSCLC; 10 µM unless noted 5.33% | 786-0 renal; 10 µM unless noted -94.5% | COLO 205 colon; 10 µM unless noted -93.2%
inactive: NCI-H23 lung; 10 µM unless noted 49.3% | NCI-H226 lung; 10 µM unless noted 52% | NCI-H322M lung 15.4%

CCN(CC)CCCN1C(=O)c2c(c(C)c3c(oc4cc(OC)ccc43)c2C)C1=O
active: NCI-H226 lung; 10 µM unless noted -5.51% | 786-0 renal; 10 µM unless noted -79%
inactive: NCI-H23 lung; 10 µM unless noted 105% | NCI-H322M lung 94.2% | HOP-62 NSCLC; 10 µM unless noted 109% | NCI-H460 lung; 10 µM unless noted 92.6% | HOP-92 NSCLC; 10 µM unless noted 87.3% | NCI-H522 lung; 10 µM unless noted 104% | A549/ATCC NSCLC; 10 µM unless noted 92.5% | COLO 205 colon; 10 µM unless noted 86.1%

O=C1C(=C(O)c2ccccc2)C(=O)c2ccccc21
inactive: NCI-H23 lung; 10 µM unless noted 103% | NCI-H226 lung; 10 µM unless noted 104% | NCI-H322M lung 109% | HOP-62 NSCLC; 10 µM unless noted 99.5% | NCI-H460 lung; 10 µM unless noted 116% | HOP-92 NSCLC; 10 µM unless noted 88% | NCI-H522 lung; 10 µM unless noted 101% | A549/ATCC NSCLC; 10 µM unless noted 105% | 786-0 renal; 10 µM unless noted 95.6% | COLO 205 colon; 10 µM unless noted 121%

COc1ccc(C(=O)/C=C/c2ccc(OCc3cccc(C(F)(F)F)c3)c(OC)c2)cc1OC
inactive: NCI-H23 lung; 10 µM 69.9% | NCI-H23 lung; 100 µM 11.1% | NCI-H226 lung; 10 µM 81.4% | NCI-H322M lung 11.7% [100 µM] | HOP-62 NSCLC; 10 µM 111% | NCI-H460 lung; 10 µM 78.9% | HOP-92 NSCLC; 10 µM 79.4% | NCI-H522 lung; 10 µM 53.8% | A549/ATCC NSCLC; 10 µM 73.1% | A549/ATCC NSCLC; 100 µM 14.9% | 786-0 renal; 10 µM 122% | COLO 205 colon; 10 µM 103% | COLO 205 colon; 100 µM 23.2%
active: NCI-H226 lung; 100 µM -12.8% | HOP-62 NSCLC; 100 µM 5.03% | NCI-H460 lung; 100 µM 6.09% | HOP-92 NSCLC; 100 µM -17.4% | NCI-H522 lung; 100 µM -18.5% | 786-0 renal; 100 µM -3.87%

CC(=O)/C=C/c1ccc(N(C)Cc2ccc(C(C)(C)C)cc2)cc1
inactive: NCI-H23 lung; 10 µM 75.5% | NCI-H226 lung; 10 µM 85.1% | HOP-62 NSCLC; 10 µM 97.6% | NCI-H460 lung; 10 µM 96.9% | HOP-92 NSCLC; 10 µM 77.3% | NCI-H522 lung; 10 µM 77.1% | A549/ATCC NSCLC; 10 µM 89.6% | 786-0 renal; 10 µM 97.3% | COLO 205 colon; 10 µM 113%
active: NCI-H23 lung; 100 µM -10.1% | NCI-H226 lung; 100 µM -82.3% | NCI-H322M lung -64.5% [100 µM] | HOP-62 NSCLC; 100 µM -34.8% | NCI-H460 lung; 100 µM -63.7% | HOP-92 NSCLC; 100 µM -92.6% | NCI-H522 lung; 100 µM -76.4% | A549/ATCC NSCLC; 100 µM -48.6% | 786-0 renal; 100 µM -75% | COLO 205 colon; 100 µM -72%

CC(=O)/C=C/c1ccc(N(CCO)Cc2ccc(C(C)(C)C)cc2)cc1
active: NCI-H23 lung; 100 µM -70.7% | NCI-H226 lung; 100 µM -78.1% | NCI-H322M lung -98.7% [100 µM] | HOP-62 NSCLC; 100 µM -92.7% | NCI-H460 lung; 100 µM -86% | NCI-H522 lung; 100 µM -71% | A549/ATCC NSCLC; 100 µM -99.3% | 786-0 renal; 100 µM -93.4% | COLO 205 colon; 100 µM -76.6%
inactive: NCI-H23 lung; 10 µM 75.5% | NCI-H226 lung; 10 µM 72.9% | HOP-62 NSCLC; 10 µM 78.6% | NCI-H460 lung; 10 µM 74.4% | NCI-H522 lung; 10 µM 70.1% | A549/ATCC NSCLC; 10 µM 66.3% | 786-0 renal; 10 µM 87.5% | COLO 205 colon; 10 µM 90.1%

CCOC(=O)C1=C(C)N=C2SC=C(c3ccc(F)cc3)N2[C@H]1c1cn(-c2ccccc2)nc1-c1ccc(Cl)cc1
inactive: NCI-H23 lung; 10 µM unless noted 102% | NCI-H226 lung; 10 µM unless noted 96.4% | NCI-H322M lung 88.6% | HOP-62 NSCLC; 10 µM unless noted 86.8% | NCI-H460 lung; 10 µM unless noted 102% | HOP-92 NSCLC; 10 µM unless noted 61.6% | NCI-H522 lung; 10 µM unless noted 83.4% | A549/ATCC NSCLC; 10 µM unless noted 77.8% | 786-0 renal; 10 µM unless noted 87.6% | COLO 205 colon; 10 µM unless noted 107%

CCN1CCN(CC(=O)Nc2nc3ccc(NCc4ccc(C)cc4)cc3s2)CC1
inactive: NCI-H23 lung; 10 µM unless noted 72.6% | NCI-H226 lung; 10 µM unless noted 72% | NCI-H322M lung 87.6% | HOP-62 NSCLC; 10 µM unless noted 78.5% | NCI-H460 lung; 10 µM unless noted 44.5% | HOP-92 NSCLC; 10 µM unless noted 39% | NCI-H522 lung; 10 µM unless noted 93.7% | A549/ATCC NSCLC; 10 µM unless noted 73.4% | 786-0 renal; 10 µM unless noted 68% | COLO 205 colon; 10 µM unless noted 16.3%

O=C1C(Nc2ccc(Cl)cc2)=C(I)C(=O)c2ncccc21
active: NCI-H23 lung; 10 µM unless noted 9.7% | HOP-92 NSCLC; 10 µM unless noted -90.4% | NCI-H522 lung; 10 µM unless noted -58.7% | COLO 205 colon; 10 µM unless noted -45.9%
inactive: NCI-H226 lung; 10 µM unless noted 88.4% | NCI-H322M lung 64.3% | HOP-62 NSCLC; 10 µM unless noted 48.1% | NCI-H460 lung; 10 µM unless noted 17.5% | A549/ATCC NSCLC; 10 µM unless noted 35.5% | 786-0 renal; 10 µM unless noted 26.1%

CCN(Cc1ccccc1)c1ccc(/C=C2\COc3ccccc3C2=O)cc1
inactive: NCI-H23 lung; 10 µM 97.2% | NCI-H23 lung; 100 µM 37.1% | NCI-H226 lung; 10 µM 95.4% | NCI-H226 lung; 100 µM 50.9% | NCI-H322M lung 75.9% [100 µM] | HOP-62 NSCLC; 10 µM 89.6% | HOP-62 NSCLC; 100 µM 56.8% | NCI-H460 lung; 10 µM 100% | NCI-H460 lung; 100 µM 45.8% | HOP-92 NSCLC; 10 µM 85.9% | HOP-92 NSCLC; 100 µM 23% | NCI-H522 lung; 10 µM 88.5% | A549/ATCC NSCLC; 10 µM 99.4% | A549/ATCC NSCLC; 100 µM 47% | 786-0 renal; 10 µM 86.9% | 786-0 renal; 100 µM 54.5% | COLO 205 colon; 10 µM 106% | COLO 205 colon; 100 µM 38.9%
active: NCI-H522 lung; 100 µM 2.07%
